Drawing on PubChem BioAssay (Tox21), this text covers Potency and activity change, negative = cytotoxicity for 40 compounds.

The structures appear in SMILES notation. Results filed as inconclusive are left out. A call without a number means that no potency is given here. Unmarked numbers belong to inactive results. The source made the active and inactive calls. Calls follow the shape of the full dose curve.

The test is described as follows: qHTS assay to identify small molecule agonists of H2AX - cell viability counter screen (AID 1224847). Also: top concentration of the series differs between compounds; nearly all actives have a fitted effect of over 30% in size. The note with it: CHO-K1 viability, CellTiter-Glo luminescence, 3 h; series mostly up to 154 µM. An excerpt: National Center for Advancing Translational Sciences [NCATS]
NIH Chemical Genomics Center [NCGC]
U.S. Environmental Protection Agency [EPA]
National Institutes of Environmental Health Sciences [NIEHS]
National Toxicology Program [NTP]
U.S. Food and Drug Administration [FDA]
HTRF phospho-H2AX (Ser139) assay (Cisbio Bioassays, US) enables the quantitative detection of the histone variant H2AX when phosphorylated on serine 139. When double-stranded DNA breaks, either by ionizing radiation or endogenous physiological processes, H2AX becomes phosphorylated at Ser139. This phospho-Ser139 serves as a sensitive biomarker for the detection of such breaks, localizing the site of DNA repair. So, HTRF phospho-H2AX Ser139 is a pertinent assay to study genome stability, the cell cycle, DNA repair, and it serves as a biomarker for cancer, and to understand aging. Wild type CHO-K1 cells were used to identify the inducers of Phospho-H2AX Ser 139 from the Tox21 compound collections. Also cytotoxicity of the Tox21 10K compound library against the CHO-K1 cell line was tested by measuring the cell viability using CellTiter-Glo assay (Promega, Madison, WI).
Tox21 Assay Protocol Summary:
The CHO-K1 cells suspended in culture medium containing 10% FBS were dispensed at 1000 cells/ 3 ul/well in 1536-well white wall/solid bottom plates (Greiner Bio-One North America, NC) using a Multidrop Combi (Thermo Fisher Scientific Inc., Waltham, MA). After the assay plates were incubated at 37C overnight, 23 nl of compounds at 15 concentrations (from 5-48 columns) or positive control (from 1 to 4 columns) were transferred to the assay plates using a Pintool station (Wako, San Diego, CA) into each well resulting in a final DMSO concentration of 0.76%. After 3hr incubation at 37C, 3 uL/well CellTiter-Glo luminescent cell viability reagent (Promega Corporation, Madison, WI) was added using a Flying Reagent Dispenser (FRD) (Aurora Discovery, CA). After incubation at room temperature for 30 min, the luminescence intensity was read using a ViewLux plate reader (PerkinElmer, Waltham, MA).
Turning to `COc1cc(C)cc(O)c1`, the Potency entry was “inactive”.

Turning to `FC(F)(F)C(F)(F)C(F)(F)C(F)(F)C(F)(F)C(F)(F)C(F)(F)C(F)(F)C(F)(F)C(F)(F)F`, the activity change, negative = cytotoxicity was 0.329% [at 14 µM].

In the case of `COc1nc(C)nc(N)n1`, the Potency result was “inactive”.

For the compound `CC(=O)NC(Cc1ccccc1)C(=O)O` (stereo not given), the Potency entry is “inactive”.

On to `CC(C)COC(=O)c1ccccc1O`, for which the Potency entry is “inactive”.

For the compound `O=c1[nH]c(=O)n([C@H]2O[C@H](CO)[C@@H](O)[C@@H]2O)cc1/C=C\Br`, the Potency entry is “inactive”.

As to `NC(=O)c1ncn([C@@H]2O[C@H](CO)[C@@H](O)[C@H]2O)c1N`, the Potency entry was “inactive”.

As for `CCCCc1ccc(N)cc1`, the Potency result was “inactive”.

With `OCCCCCCO`, the Potency entry is “inactive”.

On to `Nc1cc(C(Cl)=C(Cl)Cl)c(S(N)(=O)=O)cc1S(N)(=O)=O`, for which the Potency result was “inactive”.

As to `O=[N+]([O-])c1ccc(CCO)cc1`, the Potency result was “inactive”.

As to `CC(O)CN(CCCN(C)C)CCCN(C)C` (stereo not given), the Potency entry was “inactive”.

Turning to `CCn1c(=O)c2c(nc(/C=C/c3ccc(OC)c(OC)c3)n2C)n(CC)c1=O`, the Potency result was “inactive”.

As to `CCN1CCCC(OC(=O)C(c2ccccc2)c2ccccc2)C1` (stereo not given), the Potency entry is “inactive”.

Take `CCCCCOC(=O)Nc1nc(=O)n([C@@H]2O[C@H](C)[C@@H](O)[C@H]2O)cc1F`: the Potency entry is “inactive”.

`C=CCSCC1Nc2cc(Cl)c(S(N)(=O)=O)cc2S(=O)(=O)N1` (stereo not given): the Potency entry was “inactive”.

With `O=C(O)c1ccc[n+]([O-])c1`, the Potency entry was “inactive”.

For `COc1ccc(COC=O)cc1`, the Potency result is “inactive”.

As to `O=S(=O)(O)c1ccccc1O`, the Potency result was “inactive”.

On to `CO`, for which the Potency result was “inactive”.

Take `CSc1nc(NC2CC2)nc(NC(C)(C)C)n1`: the Potency result is “inactive”.

Turning to `C=C(C)C1CC=C(C)C(O)C1` (stereo not given), the Potency entry was “inactive”.

In the case of `CCCCCCCCCCCCCCC`, the Potency entry is “inactive”.

As for `OCc1ccccn1`, the Potency entry is “inactive”.

`CCCCOCC(C)OCC(C)O` (stereo not given): the Potency result is “inactive”.

`Cn1cnc2c(=O)[nH]c(N)nc21`: the Potency result is “inactive”.

As to `O=C(O)CCNC(=O)c1ccc(N=Nc2ccc(O)c(C(=O)O)c2)cc1`, the Potency entry was “inactive”.

Take `CC(C)CCOC(=O)CC(C)C`: the Potency entry is “inactive”.

Take `CC(C)[C@H](N)C(=O)OCCOCn1cnc2c(=O)[nH]c(N)nc21`: the Potency result is “inactive”.

`COC(=O)CCCCCCCCC(=O)OC`: the Potency entry was “inactive”.

Take `Cc1ccccc1Br`: the Potency entry is “inactive”.

With `O=S(=O)(c1cccc2cnccc12)N1CCCNCC1`, the Potency entry is “inactive”.

With `OCCN1C[C@H](O)[C@@H](O)[C@H](O)[C@H]1CO`, the Potency entry was “inactive”.

Turning to `O=C(O)c1ccccc1S`, the Potency result is “inactive”.

In the case of `CC(C)(O)C(=O)c1ccc(OCCO)cc1`, the Potency result was “inactive”.

Consider `O=C(O)/C=C/c1ccc(/C=C/C(=O)O)cc1`, for which the Potency result is “inactive”.

Regarding `Cc1cc(C)c(NC(=O)CN(CC(=O)O)CC(=O)O)c(C)c1Br`, the Potency result was “inactive”.

Consider `NC(=O)c1c(Cl)cccc1Cl`, for which the Potency result was “inactive”.

`CCC(=O)Nc1cccc(N)c1`: the Potency result was “inactive”.

Take `O=C(O)/C=C/c1ccc(Cn2ccnc2)cc1`: the Potency result was “inactive”.
